Source: PubChem BioAssay (several laboratories)
An excerpt weighted towards active compounds, which were near 2.1% of everything screened.
GALR2 agonist = agonists of human galanin receptor 2 (GALR2); O43603; GALR2-expressing cells, agonist activation read-out; actives 0.48% (n = 140,000); activation, % (no concentration beside the values); in the data active = activation above about 5%, passing the limit was not always enough;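 also: 0% = vehicle buffer wells and 100% = reference agonist at full effect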
GALR2 antag = antagonists of human galanin receptor 2 (GALR2) | AID 828 | O43603 | actives 0.39% (n = 140,000) | GALR2-expressing cells, antagonist mode | inhibition, % at 4 µM; in the data active = inhibition above about 27%;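 also: cells stimulated with galanin 1-16 at roughly its EC80; 0% = agonist challenge control and 100% = basal control without agonist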
S1P2 agonist = S1P2 (human) receptor agonism; O95136; actives 0.46% (n = 97,000); activation, % at 4.5 µM; AID 729; S1P2-expressing cell line, agonist reporter read-out; in the data active = activation above about 16%;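 also: 0% = vehicle low control and 100% = maximal reference agonist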
S1P2 blocker = antagonists of human S1P2 receptor; O95136; cell-based S1P2 antagonist assay, inhibition at 5 uM; inhibition, % at 5 µM; actives 0.21% (n = 97,000); in the data active = inhibition above about 45%;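 also: CRE beta-lactamase reporter cells expressing human S1P2 stimulated with S1P; 0% = agonist at EC80 alone and 100% = agonist plus reference antagonist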
hDAT+cocaine = human DAT dopamine uptake with cocaine, either direction | LLC-PK1 hDAT cells, [14C]-dopamine uptake with cocaine IC80; actives deviate in either direction | B-score at 10 µM | actives 1.3% (n = 110,000) | AID 449768 | Q01959;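 active = Z score or B-score, a plate-position-corrected score, falls beyond the plate's 99.7% confidence bounds, in either direction; inactive = both scores lie inside the 99.7% bounds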;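 also: scored against the spread of the other compound wells on the same plate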
GALR2 agon conf = GALR2 (human) agonism confirmed | shares compounds with GALR2 agonist | GALR2-expressing cells, agonist activation | activation, % at 5.6 µM | actives 10% (n = 460) | AID 864; in the data active = activation above about 8.4%;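 also: 0% = buffer-only vehicle wells and 100% = full reference agonist response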
BLA act counter = beta-lactamase activation, GALR2 counterscreen. shares compounds with GALR2 agonist. CHO NFAT-bla reporter, beta-lactamase FRET activation. activation, % at 5.6 µM. actives 10% (n = 460). AID 865;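 active = activation above the screen-wide mean activation plus 3 SD, cut at about 8% in these data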;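 also: 0% = DMSO with PBS wells and 100% = thapsigargin positive control wells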
Active calls of the source: *; · = not tested or not shown.

SMILES	GALR2 agonist	GALR2 antag	S1P2 agonist	S1P2 blocker	hDAT+cocaine	GALR2 agon conf	BLA act counter
CCCCCCc1cc2cc(S(=O)(=O)c3ccc(F)cc3)c(=O)oc2cc1O	14*	-3	·	·	·	16*	41*
O=C(CC1Nc2ccccc2NC1=O)Nc1cc(Cl)cc(Cl)c1 (configuration not stated)	13*	-1	16	-1	0.02	12*	9.9*
O=C(Nc1ccc2c(c1)OCO2)OCc1ccccc1	12*	-1	-6	6	0.35	-1	-1
O=C(C1=C[C@H](C2CC2)C[C@H](OCCCCO)O1)N1CCOCC1	·	·	·	·	-0.89	·	·
CCOC(=O)c1sc(/N=C/c2ccc(O)cc2O)cc1C	1	9	·	·	·	·	·
CCn1c(=O)cc(SCC(=O)Nc2cccc(SC)c2)c2ccccc21	2	-12	-3	-25	-1.7	·	·
Cc1cccc(N(CC(=O)N/N=C/c2cc([N+](=O)[O-])ccc2Cl)S(C)(=O)=O)c1C	-1	7	-9	21	0.4	·	·
Cc1cc(C)nc(/N=C(\N)N2CCCCCC2)n1	17*	-6	·	·	·	-1	-3
CN1CCN(C(=S)NC(=O)/C=C/c2cccc3ccccc23)CC1	22*	11	-1	-6	-0.35	0	-4
Cc1ccc(-c2nc(CSCC(=O)NCCCN3CCOCC3)c(C)o2)cc1	-3	-2	-9	15	-0.19	·	·
Cc1nn(C)cc1/C=N/NC(=O)C(C)(C)Oc1ccc(Cl)cc1	-2	5	-3	0	0.38	·	·
COc1ccc(C2CC(c3cccs3)=NN2c2ccc(C=O)cc2)cc1 (configuration not stated)	29*	6	·	·	·	15*	32*
O=C(CC1NC(=O)NC1=O)Nc1ccc(Cl)cc1 (configuration not stated)	-1	-6	-4	3	-0.0074	·	·
CC1CCN(c2ccccc2NC(=S)NC(=O)c2ccc(-c3cccc([N+](=O)[O-])c3)o2)CC1	21*	8	-3	9	-0.2	-1	-1
Cc1cc(C)n2nc(S(=O)(=O)N(C)c3ccccc3)nc2n1	0	2	52*	-5	0.32	·	·
Cc1nnc(SCC(=O)c2cc(C)n(-c3ccc4c(c3)OCO4)c2C)s1	10	-8	-5	-5	0.12	-1	-2
COc1ccc(C2c3c(oc4ccc(Cl)cc4c3=O)C(=O)N2Cc2ccco2)cc1OC (configuration not stated)	21*	12	·	·	2	7	5
Cc1ccc(Cn2c(SCC(C)C)nc3c2c(=O)n(C)c(=O)n3C)cc1	-1	-8	-11	-3	-0.51	·	·
CCOC(=O)c1sc(Nc2ccccc2)nc1C	0	-7	0	-19	1.5	·	·
c1ccc(NCc2cccnc2)cc1	-2	16	-6	7	0.99	·	·
O=C(NC(C(=O)c1ccccc1)N1CCCCC1)c1ccccc1 (configuration not stated)	-2	-2	·	·	1.1	·	·
O=C(Nc1nccs1)c1cc2c(s1)-c1ccccc1OC2	8	14	4	-9	·	·	·
O=C(c1ccco1)N1CCN(C(=O)c2cc3c(=O)oc4ccccc4c3s2)CC1	30*	1	-5	-8	-0.063	-1	-1
COc1ccc(NC(=O)c2ccccc2F)cc1Cl	15*	10	0	-3	-0.28	-1	-2
CCCCn1c(=O)c(CCC(=O)OCC(=O)Nc2ccc(F)c(Cl)c2)nc2ccccc21	-1	-12	·	·	·	·	·
SMILES	GALR2 agonist	GALR2 antag	S1P2 agonist	S1P2 blocker	hDAT+cocaine	GALR2 agon conf	BLA act counter
O=S(=O)(/N=C(/c1ccc(F)cc1)N1CCCCC1)c1ccc(Cl)cc1	0	-5	·	·	·	·	·
Cc1ccc(S(=O)(=O)N2CCN(c3ccc4nnc(-c5ccccc5)n4n3)CC2)cc1	-2	-11	0	-15	1.2	·	·
CNc1nc(C)cc(C)c1S(=O)(=O)c1ccc(C)cc1	-2	0	-4	10	-0.56	·	·
Cc1cccc(S(=O)(=O)c2c(N)n(/N=C/c3ccco3)c3nc4ccccc4nc23)c1	54*	0	-9	15	0.045	0	-1
Cc1cc(Nc2ccc(F)cc2C)n2nc(C)nc2n1	-1	4	0	-19	0.15	·	·
CC(C)Cn1c(-c2ccc(Cl)cc2)cnc1SCC(=O)N1CCOCC1	21*	-1	-2	30	-0.42	-1	-1
